# Experimental data: PubChem BioAssay (Tox21)
# Inconclusive results are not listed. Calls of active or inactive are those of the source. Calls follow the shape of the full dose curve.
# Test: qHTS assay to identify small molecule agonists of the hypoxia (HIF-1) signaling pathway - cell viability counter screen (AID 1224844); also: nearly all actives have a fitted effect of over 50% in size
# Settings: HRE-bla ME-180 viability, CellTiter-Glo luminescence, 17 h; series mostly up to 76.8 µM; activity change, negative = cytotoxicity: at the top concentration
# Excerpt: National Center for Advancing Translational Sciences [NCATS]
# NIH Chemical Genomics Center [NCGC]
# U.S. Environmental Protection Agency [EPA]
# National Institutes of Environmental Health Sciences [NIEHS]
# National Toxicology Program [NTP]
# U.S. Food and Drug Administration [FDA]
# Hypoxia-inducible factor-1 (HIF-1) is the major hypoxia-regulated transcription factor that controls cellular responses to low oxygen concentration. HIF-1 is composed of two subunits: hypoxia responsive HIF-1-alpha and constitutively expressed HIF-1-beta, which is also known as aryl hydrocarbon receptor nuclear translocator. During hypoxic conditions, HIF-1-alpha heterodimerizes with HIF-1-beta and translocates into the nucleus where the HIF-1 complex binds to the hypoxia-response element (HRE) and activates expression of target genes such as VEGF (vascular endothelial growth factor). The HIF-1 pathway is essential to normal growth and development, and is involved in the pathophysiology of cancer, inflammation, and ischemia.
# Using a beta-lactamase reporter-gene under control of the hypoxia response element, a cell-based assay [CellSensor(TM) HRE-bla ME-180 from Life Technologies, Carlsbad, CA] was used to measure hypoxia-induced signaling. Tox21 10K library compounds were measured for their ability to induce the reporter gene activity. The cytotoxicity of the Tox21 compound library against HRE-bla ME-180 cell line was tested in parallel by measuring cell viability using CellTiter-Glo assay (Promega, Madison, WI) in the same assay wells.
# Tox21 Assay Protocol Summary:
# HRE-bla ME-180 cells were dispensed at 2,000 cells per well in 6 uL of assay medium containing 0.5% dialyzed FBS into black wall/clear-bottom 1536-well plates using a Multidrop Combi (Thermo Scientific, Waltham, MA) dispenser. After the assay plates were incubated at 37C and 5% CO2 for 5 hrs, 23 nL of compounds dissolved in DMSO, positive controls or DMSO only was transferred to each well of the assay plate using a Pintool station (Kalypsys, San Diego, CA). The assay plates were incubated at 37C and 5% CO2 for 17 hrs. One uL of LiveBLAzerTM B/G FRET substrate (CCF4-AM) (Life Technologies) was added to each well using a Flying Reagent Dispenser (FRD, Aurora Discovery, San Diego, CA). After 2 hr incubation at room temperature, fluorescence intensity (405 nm excitation, 460 nm and 530 nm emissions) was measured using an Envision plate reader (PerkinElmer, Shelton, CT). For cytotoxicity, 4 ul/well of CellTiter-Glo reagent was added into the assay plates using an FRD. After 30 min incubation at room temperature, the luminescence intensity was measured using a ViewLux plate reader (PerkinElmer).
# % is scaled to controls: 0 for no effect and ±100 for the full control effect; potency is read from the fitted curve at half-maximal effect.
Compound,"activity change, negative = cytotoxicity",Potency
O=C(O)c1cc(C(=O)O)c(C(=O)O)cc1C(=O)O,0.892% (inactive),
O=C(c1ccco1)N1CCNCC1,0.757% [at 35.3 µM] (inactive),
CC(C(=O)O)c1ccc(/C=C2\CCCCC2=O)cc1 (stereo not given),6.73% [at 35.3 µM] (inactive),
COc1cc(C)c(Cc2cnc(N)nc2N)cc1OC,16.1% [at 35.3 µM] (inactive),
CC/C=C\CCO,3.51% (inactive),
c1ccc(CCNc2nc(-c3ccccc3)cs2)cc1,3.82% [at 35.3 µM] (inactive),
CCCCC(CC)COCCC#N (stereo not given),-0.74% (inactive),
CC(=O)Oc1cccc2c1C(=O)c1c(OC(C)=O)cc(C(=O)O)cc1C2=O,-0.857% [at 35.3 µM] (inactive),
CCc1cnc(C(=O)O)c(C(=O)O)c1,2.93% (inactive),
CC(=O)Nc1ccn(C2COC(COC(=O)c3ccccc3)O2)c(=O)n1 (stereo not given),-11% [at 35.3 µM] (inactive),
C=CC(=O)OCCCCCCCCCC,-0.397% (inactive),
CC(C)(C)c1cc(C=O)cc(C(C)(C)C)c1O,1.68% [at 35.3 µM] (inactive),
Cc1ccccc1CCO,4.26% (inactive),
O=P(c1ccccc1)(c1ccccc1)c1ccccc1,8.26% (inactive),
CC(C)(Cc1c[nH]c2ccccc12)NCC(O)COc1ccccc1C#N (stereo not given),-17.3% [at 35.3 µM] (inactive),
O=C(OC1C[C@H]2CC[C@@H](C1)[N+]21CCCC1)C(O)(c1ccccc1)c1ccccc1 (stereo not given in full),-3.64% [at 35.3 µM] (inactive),
CCCCCCCCCCCC(=O)OCC,-0.302% (inactive),
O=C(O)COCC(=O)O,8.84% (inactive),
CCOc1ccc2c(c1)C(C)CC(C)(C)N2 (stereo not given),8.14% (inactive),
CC1=C(C)C(=O)C(C(CCCCCC(=O)O)c2ccccc2)=C(C)C1=O (stereo not given),2.25% [at 35.3 µM] (inactive),

Compound,"activity change, negative = cytotoxicity",Potency
Nc1ncnc2c1ncn2[C@@H]1O[C@H](CO)[C@@H](O)[C@H]1O,-13.5% [at 35.3 µM] (inactive),
CCCCOc1ccc(N)cc1,1.16% (inactive),
C[C@]12CCC(=O)C=C1[C@@H]1C[C@@H]1[C@H]1[C@@H]3[C@@H]4C[C@@H]4[C@@]4(CCC(=O)O4)[C@@]3(C)CC[C@@H]12,-13.1% [at 35.3 µM] (inactive),
O=C(c1ccc(Cl)cc1)c1ccc(Cl)cc1,2.84% (inactive),
OCC(O)c1ccccc1 (stereo not given),,38.9 µM (active)
COc1ccc(CN(CCN(C)C)c2ncccn2)cc1,-0.146% [at 35.3 µM] (inactive),
COc1ccc(/C=C/S(=O)(=O)NC(=O)c2ccc(C)cc2Cl)cc1,-3.64% (inactive),
CCCc1ccc(OC)cc1,-1.05% (inactive),
CC1(C)CC(=O)CC(C)(C)N1,3.57% (inactive),
CC(C)CCCCCOC(=O)CS,-0.384% (inactive),
Cc1ccc(S(=O)(=O)NC(=O)NC2CCCC2)cc1,-0.0537% [at 35.3 µM] (inactive),
Cc1c(Cl)cccc1Nc1ccccc1C(=O)O,8.81% [at 35.3 µM] (inactive),
N#CCCCC(C#N)CCC#N (stereo not given),2.13% (inactive),
CCC1=C(C)CN(C(=O)NCCc2ccc(S(=O)(=O)NC(=O)NC3CCC(C)CC3)cc2)C1=O (stereo not given),-10.8% [at 35.3 µM] (inactive),
c1ccc(-c2ccc(-c3ccccc3)cc2)cc1,1.63% [at 15.8 µM] (inactive),
CCCCCO,6.92% (inactive),
CCC(=O)O[C@@H]1C[C@H]2CC[C@]1(C)C2(C)C,3.76% (inactive),
CCCCCCCCCCCCSC#N,-2.48% (inactive),
N#Cc1ccc(CC(=O)c2cccc(C(F)(F)F)c2)cc1,0.552% (inactive),
Sc1nc(S)nc(S)n1,1.31% [at 35.3 µM] (inactive),
